Compound activity deposited in PubChem BioAssay by several laboratories.
Hits are enriched below; roughly 2.3% of the tested compounds scored in any of these assays.
Shn3 3UTR inh – Schnurri-3 reporter inhibition in Clone20 osteoblasts. inhibition, % at 12.5 µM. 360,000 compounds, 0.52% hits. Clone20 osteoblast Shn3 3'UTR firefly luciferase, 24 h. AID 588674;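 active = mean inhibition of at least 75% with every replicate also reaching 75%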;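 note: 0% = median of neutral control wells and 100% = pilot-screen positive control compound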
Jurkat NFkB inh – inhibitors of the PMA/ionomycin-induced NF-kB reporter in Jurkat cells. 330,000 compounds, 0.53% hits. inhibition, % at 4 µM. PMA/ionomycin-induced NF-kB luciferase reporter, luminescence. AID 435003; in the data active = inhibition above about 50%
697 NFkB inh – lowers PMA/ionomycin-induced NF-kB signal in 697 B cells; 697 B-cell NF-kB luciferase reporter, 16 h; inhibition, % at 4 µM; 330,000 compounds, 0.33% hits; AID 435022; in the data active = inhibition above about 35%
Gli-Sufu block – Gli-Sufu pathway antagonism. Sufu-KO-LIGHT fibroblasts, Gli luciferase reporter luminescence. AID 588413. 340,000 compounds, 0.74% hits. inhibition, % at 5 µM;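 active = inhibition above about 55%, limit read from the data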;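 note: 0% = DMSO-treated cells and 100% = wells with medium but no cells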
TRPM1 prom inh – inhibitors of MITF-driven TRPM1 promoter in melanoma cells; SK-MEL-5 TRPM1 promoter luciferase, 24 h; inhibition, % at 12.5 µM; 330,000 compounds, 0.83% hits; AID 488899;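 active = mean inhibition across replicates of 60% or more, whatever share of single replicates reaches that level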
LMP1 NFkB inh – inhibitors of Epstein-Barr LMP1-induced NF-kappaB reporter; LMP1-induced NF-kappaB luciferase reporter cells, luminescence; inhibition, % at 12.5 µM; 350,000 compounds, 0.69% hits; in the data active = inhibition above about 41%;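 note: 0% = neutral control wells and 100% = reference inhibitor control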
Gli antag conf – Gli-SUFU antagonism confirmation, single concentration. Sufu-KO-LIGHT cells, Gli luciferase reporter, luminescence. inhibition, % at 5 µM. shares compounds with Gli-Sufu block. AID 602428. 2,500 compounds, 40% hits;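 active = mean inhibition at 5 µM reaching about 45%, limit read from the data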;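 note: plate controls were DMSO-treated cells for no effect and wells lacking cells for full effect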
Gli cytotox – counter-screen for Gli-SUFU antagonists: cytotoxicity | 2,500 compounds, 32% hits | AID 651994 | shares compounds with Gli-Sufu block | Sufu-KO-LIGHT cells cytotoxicity, ATP luminescence | cytotoxicity, % at 5 µM;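 active = mean cytotoxicity at 5 µM above about 25%, limit read from the data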;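 note: cells exposed to compound overnight for roughly 16 to 18 hours; plate controls were DMSO wells with cells for no effect and medium without cells for full effect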
Wnt3a counter – Wnt3a reporter inhibition counter-screen; shares compounds with Gli-Sufu block; Wnt-LIGHT cells, Wnt3a-driven luciferase reporter, luminescence; inhibition, % at 6.25 µM; 2,500 compounds, 20% hits; AID 651995;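 active = mean inhibition above about 25%, limit read from the data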
Active calls of the source: *.

Results for O=C(c1ccccc1)N1CCN(CC#Cc2ccccc2)CC1 ?
Shn3 3UTR inh: -23; Jurkat NFkB inh: -18; 697 NFkB inh: -39; Gli-Sufu block: 99*; TRPM1 prom inh: -49; LMP1 NFkB inh: -11; Gli antag conf: -6; Gli cytotox: 16; Wnt3a counter: -38

What do the screens show for `O=C(OCCOc1cccc(Cl)c1)c1cc(S(=O)(=O)N2CCCCC2)ccc1N1CCOCC1`?
Shn3 3UTR inh: 68; Jurkat NFkB inh: 26; 697 NFkB inh: -34; Gli-Sufu block: 64*; TRPM1 prom inh: 19; LMP1 NFkB inh: 6; Gli antag conf: 66*; Gli cytotox: 36*; Wnt3a counter: 19

Results for CCN(C1CCCCC1)S(=O)(=O)c1ccc(S(=O)(=O)NCc2ccncc2)cc1 ?
Shn3 3UTR inh: 68; Jurkat NFkB inh: 35; 697 NFkB inh: -13; Gli-Sufu block: 60*; TRPM1 prom inh: 3; LMP1 NFkB inh: 24; Gli antag conf: 50*; Gli cytotox: 31*; Wnt3a counter: 55*

What do the screens show for `O=C(NCc1ccco1)/C(=C/c1ccco1)NC(=O)c1ccc(Br)o1`?
Shn3 3UTR inh: -25; Jurkat NFkB inh: 0; 697 NFkB inh: -64; Gli-Sufu block: -10; TRPM1 prom inh: -6; LMP1 NFkB inh: 11

What do the screens show for `O=C(Nc1nnc(-c2cccs2)o1)c1cccc(F)c1`?
Shn3 3UTR inh: 10; Jurkat NFkB inh: 0; 697 NFkB inh: 10; Gli-Sufu block: 50; TRPM1 prom inh: -11; LMP1 NFkB inh: 28; Gli antag conf: 15; Gli cytotox: 24; Wnt3a counter: -36

What do the screens show for `COc1cc(N)c(Br)cc1C(=O)O`?
Shn3 3UTR inh: -7; Jurkat NFkB inh: 10; 697 NFkB inh: 9; Gli-Sufu block: -4; TRPM1 prom inh: -11; LMP1 NFkB inh: 2

How did Nc1nc2ccccc2n1/N=C/c1ccc2c(c1)OCO2 do in these assays?
Shn3 3UTR inh: -41; Jurkat NFkB inh: -81; 697 NFkB inh: -106; Gli-Sufu block: -40

How did COc1ccc(CNCC(O)COc2cccc3c2OC(C)(C)C3)cc1 (stereo not drawn) do in these assays?
Shn3 3UTR inh: 91*; Jurkat NFkB inh: 11; 697 NFkB inh: -7; Gli-Sufu block: 60*; TRPM1 prom inh: 1; LMP1 NFkB inh: 6; Gli antag conf: 61*; Gli cytotox: 28*; Wnt3a counter: 14

Results for Cc1cc(NC(=O)c2c(Br)c(C)nn2C)no1 ?
Shn3 3UTR inh: -4; Jurkat NFkB inh: -5; 697 NFkB inh: 21; Gli-Sufu block: 50; TRPM1 prom inh: -7; LMP1 NFkB inh: -9; Gli antag conf: 9; Gli cytotox: 23; Wnt3a counter: -8

What do the screens show for `Cc1c(C(=O)N2c3ccccc3Sc3ccccc32)cccc1[N+](=O)[O-]`?
Shn3 3UTR inh: 10; Jurkat NFkB inh: 2; 697 NFkB inh: -8; Gli-Sufu block: 96*; TRPM1 prom inh: 2; LMP1 NFkB inh: -1; Gli antag conf: 36; Gli cytotox: 8; Wnt3a counter: -20

What do the screens show for `Cc1ccc2[nH]c3c(N4CCc5ccccc5C4)ncnc3c2c1`?
Shn3 3UTR inh: 82; Jurkat NFkB inh: 34; 697 NFkB inh: -22; Gli-Sufu block: 73*; TRPM1 prom inh: 19; LMP1 NFkB inh: 26; Gli antag conf: 77*; Gli cytotox: 38*; Wnt3a counter: -22

Results for O=C(Nc1cc(Br)ccc1O)c1cc(-c2ccccc2)on1 ?
Shn3 3UTR inh: -68; Jurkat NFkB inh: -32; 697 NFkB inh: -181; Gli-Sufu block: 3; TRPM1 prom inh: -44; LMP1 NFkB inh: -36

Results for Cc1ccc(-n2c(C)nc3c(cnn3-c3ccc(F)cc3)c2=O)cc1C ?
Shn3 3UTR inh: 75; Jurkat NFkB inh: -5; 697 NFkB inh: -66; Gli-Sufu block: 19; TRPM1 prom inh: 7; LMP1 NFkB inh: 11

Results for Cc1nc(N)nc(Nc2ccc(C#N)cc2)c1Br ?
Shn3 3UTR inh: 13; Jurkat NFkB inh: -2; 697 NFkB inh: 3; Gli-Sufu block: 56*; TRPM1 prom inh: 5; LMP1 NFkB inh: 4; Gli antag conf: 32; Gli cytotox: 20; Wnt3a counter: -2

How did Cc1cccc[n+]1CCCCCCCCCC[n+]1ccccc1C do in these assays?
Shn3 3UTR inh: 8; Jurkat NFkB inh: 6; 697 NFkB inh: 11; Gli-Sufu block: 19; TRPM1 prom inh: 11; LMP1 NFkB inh: 8

How did O=Cc1ccc(Sc2nnc(-c3ccccc3)o2)c([N+](=O)[O-])c1 do in these assays?
Shn3 3UTR inh: -11; Jurkat NFkB inh: 0; 697 NFkB inh: 5; Gli-Sufu block: -2; TRPM1 prom inh: -17; LMP1 NFkB inh: 9

How did Cc1ccc(CNC(=O)C23CN(Cc4ccccc4)CC2C(c2ccc([N+](=O)[O-])cc2)=NO3)o1 (stereo not drawn) do in these assays?
Shn3 3UTR inh: 8; Jurkat NFkB inh: 12; 697 NFkB inh: 11; Gli-Sufu block: 98*; TRPM1 prom inh: -8; LMP1 NFkB inh: -4; Gli antag conf: 18; Gli cytotox: 3; Wnt3a counter: -82

Results for Cc1ccc(S(=O)(=O)N2CCCCC2C(=O)NCc2ccco2)cc1 (stereo not drawn) ?
Shn3 3UTR inh: 10; Jurkat NFkB inh: -9; 697 NFkB inh: -13; Gli-Sufu block: 52; TRPM1 prom inh: 1; LMP1 NFkB inh: 5; Gli antag conf: 14; Gli cytotox: 2; Wnt3a counter: 24

What do the screens show for `Cc1cc(N2CC(C)OC(C)C2)nc(C(C)C)n1` (stereo not drawn)?
Shn3 3UTR inh: -15; Jurkat NFkB inh: 1; 697 NFkB inh: 7; Gli-Sufu block: 52; TRPM1 prom inh: -9; LMP1 NFkB inh: -4; Gli antag conf: 16; Gli cytotox: 19; Wnt3a counter: 5

Results for CCOc1cc(C(=O)NN2CCOCC2)cc(OCC)c1OCC ?
Shn3 3UTR inh: -6; Jurkat NFkB inh: 4; 697 NFkB inh: 1; Gli-Sufu block: -4; TRPM1 prom inh: 5; LMP1 NFkB inh: -7

What do the screens show for `Cc1ccc(N(CC(=O)NC2CCCCC2)S(=O)(=O)c2c(C)noc2C)cc1`?
Shn3 3UTR inh: -25; Jurkat NFkB inh: -4; 697 NFkB inh: 1; Gli-Sufu block: 50; TRPM1 prom inh: 0; LMP1 NFkB inh: -7; Gli antag conf: 14; Gli cytotox: 18; Wnt3a counter: -35

Results for O=C(Nc1ccccc1)C1CCCN1C(=O)NCc1ccccc1 (stereo not drawn) ?
Shn3 3UTR inh: 0; Jurkat NFkB inh: 4; 697 NFkB inh: 8; Gli-Sufu block: -4; TRPM1 prom inh: 24; LMP1 NFkB inh: -4
